Results as given in PubChem BioAssay (NCI).
This is part of a sample that, as a whole, favours compounds with a hit. Of some 79,000 tested, about 15% had one in any assay. Calls of active or inactive are those of the source. No stated cut-off is given here; in the data, active means growth inhibition above about 70%; inactive means the rest.

Columns and labels:
[1] = NCI Yeast Anticancer Drug Screen. Data for the rad52 strain (AID 147);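 further: 0% = growth of vehicle-treated control cultures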; settings: S. cerevisiae rad52 mutant growth inhibition, active compounds read high
In short: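 Yeast strain carrying a DNA damage repair alteration was exposed to test compounds. Growth inhibition was measured relative to vehicle-treated controls.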

[2] = NCI Yeast Anticancer Drug Screen. Data for the wt1 strain (AID 149);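 further: 0% = growth of vehicle-treated wt1 cultures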; settings: S. cerevisiae wt1 strain (SPY 50644) growth inhibition, active compounds read high
In short: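 wt1 strain grown with compound or vehicle; inhibition taken from the growth difference.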

[3] = NCI Yeast Anticancer Drug Screen. Data for the rad50EPP+ strain (AID 151);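 further: 0% = growth of vehicle-treated control cultures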; settings: S. cerevisiae rad50 mutant strain, active compounds read high
In short: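 Yeast strain carrying rad50 alteration (rad50EPP+) exposed to compounds; growth inhibition measured relative to vehicle-treated controls.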

[4] = NCI Yeast Anticancer Drug Screen. Data for the mgt1 strain (AID 153); settings: S. cerevisiae mgt1 mutant growth inhibition, active compounds read high
In short: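 Yeast mgt1 strain (DNA repair/cell-cycle alteration panel) exposed to compounds; growth inhibition measured relative to vehicle-treated controls.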

[5] = NCI Yeast Anticancer Drug Screen. Data for the rad50 strain (AID 155);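 further: 0% = growth of vehicle-only cultures of the same strain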; settings: S. cerevisiae rad50 strain growth inhibition, active compounds read high
In short: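 DNA repair mutant yeast, compound exposure, growth read-out; inhibition is taken relative to vehicle.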

[6] = NCI Yeast Anticancer Drug Screen. Data for the mec2-1 strain (AID 157); settings: S. cerevisiae mec2-1 strain, active compounds read high
In short: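 mec2-1 yeast strain, carrying an alteration in DNA damage repair or cell cycle control, was exposed to compounds; growth inhibition was measured relative to vehicle-treated controls.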

[7] = NCI Yeast Anticancer Drug Screen. Data for the rad14 strain (AID 159);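 further: 0% = growth of vehicle-treated control cultures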; settings: S. cerevisiae rad14 strain growth inhibition, active compounds read high
In short: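 DNA repair-defective yeast, compound-exposed; % growth inhibition derived by comparison with vehicle-treated controls.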

[8] = NCI Yeast Anticancer Drug Screen. Data for the sgs1 mgt1 strain (AID 161);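 further: 0% = growth of cultures given vehicle only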; settings: S. cerevisiae sgs1 mgt1 strain, active compounds read high
In short: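 Percent growth inhibition was derived by comparing compound-exposed mutant yeast with vehicle-exposed cultures. The strain carries alterations in DNA damage repair.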

[9] = NCI Yeast Anticancer Drug Screen. Data for the CLN2oe strain (AID 163);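 further: 0% = growth of vehicle-only control cultures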; settings: S. cerevisiae CLN2oe strain, active compounds read high
In short: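 Yeast cells carrying a defined cell-cycle control alteration were exposed to test compounds. Growth inhibition was scored against vehicle-treated control cultures.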

[10] = NCI Yeast Anticancer Drug Screen. Data for the cln2 rad14 strain (AID 165);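 further: 0% = growth equal to vehicle treated cultures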; settings: S. cerevisiae cln2 rad14 strain, active compounds read high
In short: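 Yeast carrying cln2 and rad14 alterations (cell cycle control and DNA damage repair) were exposed to compounds. Growth inhibition was measured against vehicle-treated controls.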

[11] = NCI Yeast Anticancer Drug Screen. Data for the bub3 strain (AID 167); settings: S. cerevisiae bub3 mutant strain, active compounds read high
In short: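 In this screen, a yeast mutant lacking normal mitotic checkpoint function is challenged with compound. Relative growth versus vehicle gives the inhibition value.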

[12] = NCI Yeast Anticancer Drug Screen. Data for the wt2 strain (AID 169);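 further: 0% = growth of vehicle-treated yeast cultures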; settings: S. cerevisiae wt2 strain growth inhibition, active compounds read high
In short: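 Yeast cells were exposed to test compounds, and growth inhibition was measured relative to vehicle-treated controls.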

[13] = NCI Yeast Anticancer Drug Screen. Data for the mlh1 strain (AID 171);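 further: 0% = growth of vehicle-treated control cultures of the same strain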; settings: S. cerevisiae mlh1 strain growth inhibition, active compounds read high
In short: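 Yeast carrying a defined genetic alteration in DNA damage repair or cell cycle control were exposed to test compounds. Growth inhibition was measured relative to vehicle-treated controls.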

[14] = NCI Yeast Anticancer Drug Screen. Data for the sgs1 strain (AID 173);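 further: 0% = growth of vehicle-only control cultures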; settings: S. cerevisiae sgs1 mutant, active compounds read high
In short: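 Yeast mutant strains carrying defined defects in DNA damage repair or cell cycle control were exposed to test compounds. Growth inhibition was scored against vehicle-treated controls.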

[15] = NCI Yeast Anticancer Drug Screen. Data for the mlh1 rad18 strain (AID 175); settings: S. cerevisiae mlh1 rad18 strain growth inhibition, active compounds read high
In short: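 Growth inhibition of the yeast strain was measured after compound exposure and expressed relative to vehicle-treated controls. The strain carries defined defects in DNA damage repair.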

[16] = NCI Yeast Anticancer Drug Screen. Data for the rad18 strain (AID 177); settings: S. cerevisiae rad18 mutant growth inhibition, active compounds read high
In short: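 Yeast carrying a defined DNA damage repair alteration were exposed to compounds. Growth inhibition was expressed relative to vehicle-treated controls.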

[17] = at 5.0 µM (retest, dose inferred, filed as 0.5)
[18] = at 50.0 µM (retest, dose inferred, filed as 5.0)

Measured: growth inhibition

Fc1cc(F)c(F)c(S)c1F
active: [1]; at 100.0 µM 98% | [2]; at 100.0 µM 97% | [3]; at 33.0 µM 90% | [3]; at 100.0 µM 98% | [4]; at 100.0 µM 97% | [5]; [18] 91% | [5]; at 50.0 µM 87.9% | [5]; at 100.0 µM 97% | [6]; [18] 97% | [6]; at 50.0 µM 92.3% | [6]; at 100.0 µM 99% | [7]; at 100.0 µM 96% | [8]; [18] 89% | [8]; at 50.0 µM 83.7% | [9]; at 100.0 µM 98% | [10]; [18] 83% | [10]; at 50.0 µM 79.5% | [11]; at 33.0 µM 84% | [11]; [18] 98% | [11]; at 50.0 µM 90.9% | [11]; at 100.0 µM 99% | [12]; at 100.0 µM 98% | [13]; at 33.0 µM 72% | [13]; at 100.0 µM 98% | [14]; at 100.0 µM 98% | [15]; [18] 99% | [15]; at 50.0 µM 74.5% | [16]; at 100.0 µM 96%
inactive: [1]; at 1.2 µM -44% | [1]; at 3.7 µM -10% | [1]; at 11.0 µM -38% | [1]; at 33.0 µM 29% | [2]; at 1.2 µM -31% | [2]; at 3.7 µM -26% | [2]; at 11.0 µM -39% | [2]; at 33.0 µM 36% | [3]; at 1.2 µM -51% | [3]; at 3.7 µM -18% | [3]; at 11.0 µM 45% | [4]; at 1.2 µM -78% | [4]; at 3.7 µM -74% | [4]; at 11.0 µM -56% | [4]; at 33.0 µM 48% | [5]; at 1.2 µM -43% | [5]; at 3.7 µM -28% | [5]; [17] -12% | [5]; at 11.0 µM -32% | [5]; at 33.0 µM 25% | [6]; at 1.2 µM -56% | [6]; at 3.7 µM -55% | [6]; [17] -19% | [6]; at 11.0 µM -6% | [6]; at 33.0 µM 10% | [7]; at 1.2 µM -47% | [7]; at 3.7 µM -44% | [7]; at 11.0 µM -40% | [7]; at 33.0 µM 4% | [8]; [17] -1% | [9]; at 1.2 µM -29% | [9]; at 3.7 µM -20% | [9]; at 11.0 µM 8% | [9]; at 33.0 µM 69% | [10]; [17] 43% | [11]; at 1.2 µM -9% | [11]; at 3.7 µM -4% | [11]; [17] 12% | [11]; at 11.0 µM 26% | [12]; at 1.2 µM -48% | [12]; at 3.7 µM -46% | [12]; at 11.0 µM -32% | [12]; at 33.0 µM 56% | [13]; at 1.2 µM -34% | [13]; at 3.7 µM -27% | [13]; at 11.0 µM 0% | [14]; at 1.2 µM -34% | [14]; at 3.7 µM -37% | [14]; at 11.0 µM -27% | [14]; at 33.0 µM 54% | [15]; [17] 9% | [16]; at 1.2 µM -43% | [16]; at 3.7 µM -34% | [16]; at 11.0 µM -12% | [16]; at 33.0 µM 48%

COc1ccc2c3c1OC(C)C31CC(=O)CCC1CC2 (stereo not drawn)
inactive: [1]; at 1.2 µM -4% | [1]; at 3.7 µM -1% | [1]; at 11.0 µM 4% | [1]; at 33.0 µM 2% | [1]; at 100.0 µM 15% | [2]; at 1.2 µM -3% | [2]; at 3.7 µM -4% | [2]; at 11.0 µM -5% | [2]; at 33.0 µM -5% | [2]; at 100.0 µM -3% | [3]; at 1.2 µM -5% | [3]; at 3.7 µM 1% | [3]; at 11.0 µM 6% | [3]; at 33.0 µM -1% | [3]; at 100.0 µM 4% | [4]; at 1.2 µM -8% | [4]; at 3.7 µM -5% | [4]; at 11.0 µM -4% | [4]; at 33.0 µM -2% | [4]; at 100.0 µM -1% | [5]; at 1.2 µM -2% | [5]; at 3.7 µM 1% | [5]; [17] 13% | [5]; at 11.0 µM 3% | [5]; at 33.0 µM 4% | [5]; [18] 23% | [5]; at 50.0 µM 7.25% | [5]; at 100.0 µM 13% | [6]; at 1.2 µM -4% | [6]; at 3.7 µM -2% | [6]; [17] -15% | [6]; at 11.0 µM -3% | [6]; at 33.0 µM -3% | [6]; [18] 2% | [6]; at 50.0 µM 14.7% | [6]; at 100.0 µM -2% | [7]; at 1.2 µM -2% | [7]; at 3.7 µM 1% | [7]; at 11.0 µM 2% | [7]; at 33.0 µM 1% | [7]; at 100.0 µM 7% | [8]; [17] 14% | [8]; [18] 25% | [8]; at 50.0 µM 8.45% | [9]; at 1.2 µM -2% | [9]; at 3.7 µM -8% | [9]; at 11.0 µM 1% | [9]; at 33.0 µM -1% | [9]; at 100.0 µM 8% | [10]; [17] 14% | [10]; [18] 9% | [10]; at 50.0 µM 5.05% | [11]; at 1.2 µM -5% | [11]; at 3.7 µM -3% | [11]; [17] 8% | [11]; at 11.0 µM -5% | [11]; at 33.0 µM 0% | [11]; [18] 34% | [11]; at 50.0 µM 10.9% | [11]; at 100.0 µM 8%
